This note sets out measurements from the supplement of paper PMC6522484.

Molecules are shown by their SMILES. ± gives the standard deviation of the averaged measurements.

Experiment [1] relates to DLD1. The experiment in a line: cell viability (CellTiter-Glo) relative to plate median (fraction of plate median); higher = more viable cells. To be noted: 5 µM; treatment time 24 h; reporter: 7TFP. In a few lines: (§1)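 On parallel plates, a Tecan F500 reader recorded either firefly luciferase or CellTiterGlo luminescence. The plates held colorectal cancer cells stably transduced with lentiviral TCF/Wnt firefly luciferase reporters (7TFP or TCF4/Wnt), seeded in 384-well format and treated 24 h later with library compounds at a final 5 µM for 24 h. Per-well signals were normalised to the plate median (webcellHTS2, additive, no log transformation), and two independent replicates were averaged.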

The test system of experiment [2] is HCT116. Described as above. To be noted: 5 µM; treatment time 24 h; reporter: TCF4/Wnt. The method, boiled down:
as §1

In experiment [3] the test system is SW480. Described as above. The note with it: 5 µM; treatment time 24 h; reporter: 7TFP. In a few lines:
as §1

In experiment [4] the test system is DLD1. The experiment in a line: TCF/Wnt firefly luciferase reporter signal relative to plate median (fraction of plate median); higher = higher Wnt reporter signal. To be noted: 5 µM; treatment time 24 h; reporter: 7TFP. In a few lines: as §1
(In general: In a reporter assay the amount or activity of a reporter protein is the signal.)

Experiment [5] relates to SW480. The description is as above. To be noted: 5 µM; treatment time 24 h; reporter: 7TFP. The method, boiled down:
as §1

`C[C@H](CCC(=O)O)[C@H]1CC[C@H]2[C@@H]3CC[C@@H]4C[C@H](O)CC[C@]4(C)[C@H]3CC[C@]12C`: the values for the cell viability in experiment [1], in experiment [2] and in experiment [3] were 1.11 ± 0.11, 1.17 ± 0.15 and 1.04 ± 0.028, respectively. The results for the “TCF/Wnt firefly luciferase reporter signal” value in experiment [4] and in experiment [5] were 1.21 ± 0.11 and 1.16 ± 0.014, respectively.

In the case of `CC(C)c1ncc(Cc2ccccc2)[nH]c1=O` [Phevalin], the cell viability in experiment [1] worked out at 1.14 ± 0.22; in experiment [2] it was 1.07 ± 0.014; in experiment [3] it was 1.004 ± 0.0078. The “TCF/Wnt firefly luciferase reporter signal” value in experiment [4] came out at 0.982 ± 0.019; in experiment [5], 0.922 ± 0.12.

Consider `CC(=O)O[C@]1(C(C)=O)CC[C@H]2[C@@H]3C=C(Cl)C4=CC(=O)[C@@H]5C[C@@H]5[C@]4(C)[C@H]3CC[C@@]21C`, for which the values for the cell viability in experiment [1], in experiment [2] and in experiment [3] were 1 ± 0.035, 0.96 ± 0.086 and 0.948 ± 0.0028, respectively. Also, the “TCF/Wnt firefly luciferase reporter signal” value in experiment [4] amounted to 0.81 ± 0.052; in experiment [5], 0.923 ± 0.22.

Turning to `CCC1(c2ccccc2)C(=O)NCNC1=O`, the figures for the cell viability in experiment [1], in experiment [2] and in experiment [3] were 1.02 ± 0.029, 0.994 ± 0.15 and 1 ± 0.025, respectively. The “TCF/Wnt firefly luciferase reporter signal” value in experiment [4] worked out at 0.978 ± 0.1; in experiment [5], 1.06 ± 0.028.

Regarding `COC(=O)[C@@H]1OC(=O)C2OC23[C@@]1(C)CCC1[C@@]2(C)CCC(=O)C(C)(C)C2C[C@@H](OC(C)=O)[C@]13C` (stereo not given in full), the figures for the cell viability in experiment [1], in experiment [2] and in experiment [3] were 0.993 ± 0.011, 1.07 ± 0.078 and 1.01 ± 0.017, respectively. In addition, the “TCF/Wnt firefly luciferase reporter signal” value is 0.86 ± 0.037 in experiment [4] and 1.03 ± 0.046 in experiment [5].

Regarding `Cn1c([N+](=O)[O-])cnc1COC(N)=O`, the figures for the cell viability in experiment [1], in experiment [2] and in experiment [3] were 0.999 ± 0.072, 1.07 ± 0.071 and 1.03 ± 0.014, respectively. Besides, the entries for the “TCF/Wnt firefly luciferase reporter signal” value in experiment [4] and in experiment [5] were 1.05 ± 0.028 and 0.996 ± 0.12, respectively.

In the case of `Nc1ncnc2c1ncn2[C@H]1C[C@H](O)[C@@H](CO)O1`, the results for the cell viability in experiment [1], in experiment [2] and in experiment [3] were 1.07 ± 0.064, 1.06 ± 0.021 and 1.01 ± 0.044, respectively. In addition, the figures for the “TCF/Wnt firefly luciferase reporter signal” value in experiment [4] and in experiment [5] were 1.05 ± 0.014 and 1.09 ± 0.064, respectively.

As for `CCCN(CCC)C(=O)C(CCC(=O)O)NC(=O)c1ccccc1` (stereo not given), the cell viability was found to be 0.921 ± 0.057 in experiment [1], 1.06 ± 0.035 in experiment [2] and 0.904 ± 0.024 in experiment [3]. In addition, the “TCF/Wnt firefly luciferase reporter signal” value in experiment [4] was determined as 1.01 ± 0.024; in experiment [5] it was 1.06 ± 0.05.

Regarding `CC(=O)OC(C)C[N+](C)(C)C` (stereo not given), the cell viability was determined as 0.968 ± 0.1 in experiment [1], 1.03 ± 0.08 in experiment [2] and 0.997 ± 0.019 in experiment [3]. Further, the “TCF/Wnt firefly luciferase reporter signal” value in experiment [4] amounted to 1.01 ± 0.071; in experiment [5] it was 1.01 ± 0.021.

Turning to `C=CCCCCCCCCC(=O)[O-].C=CCCCCCCCCC(=O)[O-].[Zn+2]`, the figures for the cell viability in experiment [1], in experiment [2] and in experiment [3] were 0.996 ± 0.049, 0.903 ± 0.011 and 0.964 ± 0.023, respectively. Besides, the “TCF/Wnt firefly luciferase reporter signal” value in experiment [4] stood at 0.94 ± 0.24; in experiment [5] it was 0.968 ± 0.041.

With `Cc1cc(O)c(C=O)c(O)c1C(=O)O`, the cell viability in experiment [1] came to 0.939 ± 0.14; in experiment [2] it was 0.939 ± 0.064; in experiment [3], 0.957 ± 0.035. Besides, the “TCF/Wnt firefly luciferase reporter signal” value in experiment [4] was found to be 1.09 ± 0.14; in experiment [5], 0.9475 ± 0.0035.

As for `CO[C@@H]1[C@@H](OC(N)=O)[C@@H](O)[C@H](Oc2ccc3c(O)c(NC(=O)c4ccc(O)c(CC=C(C)C)c4)c(=O)oc3c2C)OC1(C)C`, the cell viability worked out at 0.988 ± 0.088 in experiment [1], 0.8935 ± 0.005 in experiment [2] and 1.004 ± 0.0085 in experiment [3]. Further, the figures for the “TCF/Wnt firefly luciferase reporter signal” value in experiment [4] and in experiment [5] were 1.27 ± 0.05 and 1.14, respectively.

Take `CC(C)(C(=O)O)c1ccc(C(O)CCCN2CCC(C(O)(c3ccccc3)c3ccccc3)CC2)cc1` (stereo not given): the cell viability in experiment [1] worked out at 1.05 ± 0.078; in experiment [2], 0.899 ± 0.049; in experiment [3], 1.055 ± 0.0071. For the same compound, the “TCF/Wnt firefly luciferase reporter signal” value in experiment [4] amounted to 1.05 ± 0.028; in experiment [5], 1.13.

For `C[C@@H]1CC(=O)c2c(ccc3c2C(=O)c2cccc(O)c2C3=O)C1` [Ochromycinone (Isoform A, compound ID 7490)], the values for the cell viability in experiment [1], in experiment [2] and in experiment [3] were 1.06 ± 0.078, 1.005 ± 0.0071 and 1.02 ± 0.072, respectively. For the same compound, the figures for the “TCF/Wnt firefly luciferase reporter signal” value in experiment [4] and in experiment [5] were 1 ± 0.023 and 0.997 ± 0.32, respectively.
